Source: PubChem BioAssay (Tox21)
“And” between values parts separate entries of the source, which are not always exact repeats. Identical values can stand only once. Results filed as inconclusive are left out. Entries that show only a call come without a potency. The source made the active and inactive calls. Calls come from the whole dose curve; as a rule, active = well fitted activation curve with a large enough effect in the repeat runs; inconclusive = weak or mixed curves; inactive = flat fitted curve, though single readings scatter.

Assay: A CellTox Green Cytotoxicity Assay to monitor cytotoxicity in HepG2 cells - 16 hour (AID 1224876); note: nearly all actives have a fitted effect of over 45% in size
Settings: CellTox Green fluorescence; series mostly up to 76.8 µM
From the text: National Center for Advancing Translational Sciences [NCATS]
NIH Chemical Genomics Center [NCGC]
U.S. Environmental Protection Agency [EPA]
National Institutes of Environmental Health Sciences [NIEHS]
National Toxicology Program [NTP]
Cell-based models are critical for drug discovery. Determining the natural cytotoxic effects resulting from test compounds is an essential research activity. A CellTox Green Cytotoxicity Assay to monitor cytotoxicity in real time of continues cell culture during 40 hours of the compound treatment was used to screen Tox21 10K library compounds in HepG2 cells. CellTox Green Cytotoxicity Assay is a nonlytic, homogeneous, biofluorescent method to measure cytotoxicity in cell culture after experimental manipulation. The assay system uses a proprietary asymmetric cyanine dye that is excluded from viable cells but preferentially stains the dead cell's DNA. […] Viable cells produce no appreciable increases in fluorescence. Therefore, the fluorescence signal produced by the binding interaction with dead cell DNA is proportional to cytotoxicity.
The mixture of HepG2 cell suspension and reagents were dispensed at 600cells/6 ul/well in 1536-well tissue culture treated black solid bottom plates using a Multidrop dispenser. After the assay plates were incubated at a 37 C/5% CO2 incubator for 5 hours, 23 nL of compounds dissolved in DMSO, positive and negative controls was transferred to the assay plate by a pintool work station. The plates were incubated at 37 C for 40 hours. The fluorescence intensity were measured at 0h, 8h, 16h, 24h, 32h and 40h time points using ViewLux plate reader during compound treatment.
Potency is the fitted concentration of half-maximal effect.

Which Potency does the source give for Oc1cc(Cl)ccc1Oc1ccc(Cl)cc1Cl here?
The Potency was 44.7 µM (active) and 19 µM (active).

For CCCCN(CC)c1c([N+](=O)[O-])cc(C(F)(F)F)cc1[N+](=O)[O-], which Potency is on record?
The Potency was “inactive”.

Which Potency does the source give for Nc1ccc(-c2ccccc2)cc1 here?
Its Potency is “inactive”.

For C#C[C@]1(O)CC[C@H]2[C@@H]3CCC4=CC(=O)CC[C@]4(C)[C@H]3CC[C@@]21C, which Potency is on record?
The Potency was “inactive”.

For CCCCCCOC(=O)c1ccccc1C(=O)OCCCCCC, which Potency is on record?
The Potency was “inactive”.

Which Potency does the source give for CC(C)(C)c1ccccc1O here?
The Potency was 44.2 µM (active).

For C=C(C)C(=O)OCC1CO1 (stereo not given), which Potency is on record?
Its Potency is “inactive”.

With ClC1C(Cl)C(Cl)C(Cl)C(Cl)C1Cl (stereo not given) as the compound, how does the Potency read?
The Potency was “inactive”.

For NNC(=S)NN, which Potency is on record?
Its Potency is “inactive”.

Which Potency does the source give for C[C@]12CCC(=O)C(O)=C1CC[C@@H]1[C@@H]2CC[C@]2(C)C(=O)CC[C@@H]12 here?
Its Potency is “inactive”.

Which Potency does the source give for CC1(C)C(C=C(Cl)Cl)C1C(=O)OC(C#N)c1cccc(Oc2ccccc2)c1 (stereo not given) here?
The Potency was “inactive”.

For S=C1NCCN1, which Potency is on record?
The Potency was “inactive”.

With O=S(=O)(Oc1ccc(Cl)cc1)c1ccc(Cl)cc1 as the compound, how does the Potency read?
Its Potency is “inactive”.

Which Potency does the source give for CCCCCCCCC(=O)NCc1ccc(O)c(OC)c1 here?
Its Potency is “inactive”.

For CCCCC(CC)COC(=O)Cl (stereo not given), which Potency is on record?
Its Potency is “inactive”.

Which Potency does the source give for CCN(CC)C(=O)SCc1ccc(Cl)cc1 here?
Its Potency is “inactive”.

With COP(=O)(OC)OC as the compound, how does the Potency read?
Its Potency is “inactive”.

Which Potency does the source give for CCC(=O)O[C@H]1CC[C@H]2[C@@H]3CCC4=CC(=O)CC[C@]4(C)[C@H]3CC[C@]12C here?
Its Potency is 38.9 µM (active).

With N#Cc1cc(Br)c(O)c(Br)c1 as the compound, how does the Potency read?
Its Potency is “inactive”.

Which Potency does the source give for O=c1oc2ccccc2c(O)c1C(CC(O)c1ccc(-c2ccc(Br)cc2)cc1)c1ccccc1 (stereo not given) here?
Its Potency is “inactive”.

For Cc1ccccc1[N+](=O)[O-], which Potency is on record?
Its Potency is “inactive”.

Which Potency does the source give for CCOc1cc(C=O)ccc1O here?
Its Potency is “inactive”.

Which Potency does the source give for c1ccc(N=Nc2ccccc2)cc1 here?
The Potency was “inactive”.

For OCC(O)CO, which Potency is on record?
The Potency was “inactive”.

With Cc1c(COC(=O)[C@@H]2[C@H](/C=C(\Cl)C(F)(F)F)C2(C)C)cccc1-c1ccccc1 as the compound, how does the Potency read?
The Potency was “inactive”.

For CCCCNC(=O)n1c(NC(=O)OC)nc2ccccc21, which Potency is on record?
Its Potency is “inactive”.

Which Potency does the source give for O=C1C=CC(=O)C=C1 here?
Its Potency is “inactive”.

With CC(C)C(=O)OCC(C)(C)C(OC(=O)C(C)C)C(C)C (stereo not given) as the compound, how does the Potency read?
The Potency was “inactive”.

Which Potency does the source give for CCC(CC)Nc1c([N+](=O)[O-])cc(C)c(C)c1[N+](=O)[O-] here?
Its Potency is “inactive”.

Which Potency does the source give for c1ccc(-c2cccc(-c3ccccc3)c2)cc1 here?
The Potency was “inactive”.

For CC(C)(OOC(C)(C)c1ccccc1)c1ccccc1, which Potency is on record?
Its Potency is “inactive”.

With CCC(C)(C)c1ccc(O)cc1 as the compound, how does the Potency read?
The Potency was 44.1 µM (active) and 43.6 µM (active).

Which Potency does the source give for Cc1cc(C)cc(C)c1 here?
The Potency was “inactive”.

With Nc1ccc(Cl)c(Cl)c1 as the compound, how does the Potency read?
The Potency was “inactive”.

For CCCCCCCCCCCOC(=O)c1ccccc1C(=O)OCCCCCCCCCCC, which Potency is on record?
Its Potency is “inactive”.

Which Potency does the source give for O=[N+]([O-])c1cccc2ccccc12 here?
The Potency was “inactive”.

Which Potency does the source give for C[C@]12CCC(=O)C[C@@H]1CC[C@@H]1[C@@H]2CC[C@]2(C)[C@@H](O)CC[C@@H]12 here?
Its Potency is “inactive”.

Which Potency does the source give for O=P(O)(O)CCCl here?
Its Potency is “inactive”.

For CC(C)NC(C)C, which Potency is on record?
Its Potency is “inactive”.

For Oc1ccc(-c2ccccc2)cc1, which Potency is on record?
Its Potency is “inactive”.
